Hits are enriched below; roughly 9.9% of the tested compounds scored in any of these assays.
IL1B secr inh – qHTS for Inhibitors of Inflammasome Signaling: IL-1-beta AlphaLISA Primary Screen; activity change, % at 57.5 µM; hit rate 4.7% among 360,000; THP-1 LPS/ATP IL-1B secretion, AlphaLISA, 16 h; stronger effect = lower value; in the data active = activity change below about -50%; inconclusive = mostly about -30% to -49%; note: % is set by controls: 0 for no effect and ±100 for the full control effect
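Secreted IL-1B measured by AlphaLISA bead assay after 16 h compound exposure of THP-1 cells; compounds (final up to 57.5 uM) added 1 h before LPS (250 ng/mL) and ATP (1.25 mM) stimulation; lower signal means less secretion.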
KB-V1 cytotox – qHTS assay for MDR1-selective chemotherapeutics: Primary screen using the drug-selected MDR subline cells KB-V1; hit rate 3.4% among 400,000; Potency, µM (titrated, usually from 46.1 µM), actives largely listed as cytotoxic; KB-V1 MDR cells viability, CellTiter-Glo, 72 h; AID 1347076, 2019; note: potency is the fitted concentration of half-maximal effect; % is set by controls: 0 for no effect and ±100 for the full control effect; nearly all actives have a fitted effect of over 60% in size
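KB-V1 MDR subline cells in DMEM (phenol-red free, 10% FBS) exposed to compounds in qHTS concentration series for 72 h at 37 degrees C. Viability read by CellTiter-Glo luminescence; concentration-effect curves fitted after normalization and correction.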
KB-3-1 tox – qHTS assay for MDR1-selective chemotherapeutics: Primary screen using the parental adenocarcinoma cell KB-3-1 | hit rate 1.4% among 400,000 | AID 1347075, 2019 | KB-3-1 viability, CellTiter-Glo ATP luminescence, 72 h | Potency, µM (top dose mostly 46.1 µM), most hits filed as cytotoxic; note: potency is the fitted concentration of half-maximal effect; % is set by controls: 0 for no effect and ±100 for the full control effect; nearly all actives have a fitted effect of over 60% in size
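Parental KB-3-1 viability, qHTS format: 72 h compound exposure, 37 °C; CellTiter-Glo; media-only wells and DMSO plates as controls; concentration-effect fits on corrected data.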
MCF10A rerep – A quantitative high throughput screen for small molecules that induce DNA re-replication in MCF 10a normal breast cells. MCF 10A DNA re-replication, Hoechst nuclear intensity, 48 h. Potency, µM (top dose mostly 46.1 µM), without a hit: at the highest dose activity, positive = re-replication, usual class: activators. hit rate 2.9% among 350,000. AID 624296, 2012; note: potency is the fitted concentration of half-maximal effect; % of control where 0% means no effect; nearly all actives have a fitted effect of over 50% in size
SW480 rereplic – A quantitative high throughput screen for small molecules that induce DNA re-replication in SW480 colon adenocarcinoma cells | Potency, µM (doses to about 46.1 µM), inactives show at the top dose re-replication activation, usual class: activators | hit rate 1.8% among 340,000 | AID 624297, 2012 | SW480 DNA re-replication, Hoechst DNA content imaging, 48 h; note: potency is the fitted concentration of half-maximal effect; % of control where 0% means no effect; nearly all actives have a fitted effect of over 55% in size
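First, 250 cells per well were seeded. Next, compound or vehicle (23 nL) was pinned in, plates sat 48 hr at 37 C. Finally Hoechst was added for 40 min before fluorescence scanning.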
Active calls of the source: *; i = inactive; ? = inconclusive; . = no result given; ! = repeats disagree; [ ] = remark or other dose. Unless noted, calls come from the whole dose curve; as a rule, active = well fitted curve in the direction sought with a large enough effect; inconclusive = small, poorly fitted or top-dose-only effect, or another doubt; inactive = no such curve, though single readings can be large; an effect the other way counts as inactive or inconclusive.

SMILES	IL1B secr inh	KB-V1 cytotox	KB-3-1 tox	MCF10A rerep	SW480 rereplic
CCOC(=O)Nc1sc2c(c1C#N)CCCC2	-12	i	i	14%	1%
COc1cc(/C=C2/SC(=S)N(CCC(=O)Nc3ccccc3)C2=O)cc(OC)c1OC	-2	i	i	21µM*	1%
O=c1oc(C2(O)CCCCC2)cc2ccccc12	19	i	i	3%	-2%
COc1ccc(Nc2nc(N)nc(CN3CCOCC3)n2)cc1	-10	i	i	-21%	-21%[9.22 µM]
O=C(NC1C=CS(=O)(=O)C1)c1sc2ccccc2c1Cl (stereo unspecified)	-97*	?	i	-4%	-2%
COc1cc2nc(C3CCC3)nc(N3CCN(c4ccccn4)CC3)c2cc1OC	-99*	?	?	?	1%
N#Cc1ccc(NC2c3ccccc3CC2O)cc1 (stereo unspecified)	30	18µM*	?	3%	-2%
N#Cc1c(-c2ccccc2)cc(-c2ccc3c(c2)OCO3)[nH]c1=O	10	?	i	?	18µM*
O=C1CC2c3ccccc3C1C1C(=O)N(Cc3ccccc3)C(=O)C21 (stereo unspecified)	-11	i	i	1%	-7%
COc1ccc(CC(=O)Nc2nncs2)cc1OC	-5	i	i	-8%	8.2µM*
Cc1cc(C)nc(/N=C(\N)Nc2ccccc2-c2ccccc2)n1	-98*	?	?	15%	3%
O=C(CC1(O)C(=O)Nc2cc(Cl)cc(Cl)c21)c1ccccc1O (stereo unspecified)	-80*	i	i	15µM*	?
Cc1c(C(=O)OC(C)C)sc(NC(=O)C2CCCO2)c1C(=O)OC(C)C (stereo unspecified)	6	?	i	13µM*	15%
COc1ccc(C(=O)O/N=C(\N)c2ccc(OC)c(OC)c2)c(OC)c1	-54*	?	i	19%	1%
CC(=O)Nc1ccc(/C=C2\C=C(C(O)c3ccc(NC(C)=O)cc3)c3ccccc32)cc1 (stereo unspecified)	.	i	i	.	.
O=Nc1c(O)n(Cc2ccc(Cl)cc2Cl)c2ccccc12	-58*	i	?	?	2%
CCCNC(=O)C1CCC(Cn2c(=O)c3sccc3n(CC(=O)N3CCCC(C)C3)c2=O)CC1 (stereo unspecified)	.	i	i	.	.
CCc1ccc(S(=O)(=O)NCC2(N3CCOCC3)CCCCC2)cc1	56	i	i	12%	-18%
CC(=O)Nc1ccc(CN(C)CC2CCCN(CCc3cccc(C(F)(F)F)c3)C2)cc1 (stereo unspecified)	-69*	i	i	?	?
COc1cc(C(=O)Nc2ccc(C)cc2)c2ccccc2n1	104	?	0.82µM*	5.8µM*	21µM*
CCOC(=O)c1cccc(NC(=O)CCn2nc(C)c3c(C)n(-c4ccccc4)nc3c2=O)c1	.	i	i	.	.
CN1CCN(c2ccc(NC(=O)COc3ccccc3Cl)cc2)CC1	?	i	i	?	-1%
CCN1C(=O)[C@H]2[C@@H](c3ccc(-c4ccccc4)cc3)N3CCC[C@@]3(C(=O)OC)[C@H]2C1=O	-15	i	i	?	-18%
COc1ccc([C@@H]2CC=C(C(=O)O)[C@H](c3ccc(C)cc3)N2S(=O)(=O)c2ccccc2C)cc1	37	i	i	-13%	-20%
COc1ccc2sc(N(Cc3cccnc3)C(=O)c3cccs3)nc2c1	.	?	16µM*	.	.
SMILES	IL1B secr inh	KB-V1 cytotox	KB-3-1 tox	MCF10A rerep	SW480 rereplic
CC(=O)N1c2ccc(S(=O)(=O)NCCC(=O)Nc3ccc(Br)c(C)c3)cc2CC1C (stereo unspecified)	.	i	?	.	.
CS(=O)(=O)N(CC(=O)NCCc1ccccc1)C1CCCCC1	3	23µM*	i	1%	-5%
OC(C1=C/C(=C\c2ccncc2)c2ccccc21)c1ccncc1 (stereo unspecified)	.	16µM*	?	.	.
CCc1ccc(OC(C)C(=O)N2CCC(c3nc4ccccc4s3)CC2)cc1 (stereo unspecified)	.	15µM*	?	.	.
Cc1ccc(C)c(Cn2nnc3c(=O)[nH]c(C4CCN(S(=O)(=O)c5ccc(S(=O)(=O)NC6CC6)cc5)CC4)nc32)c1	-54*	?	?	1%	22%
CC(C)C[C@H]1CN([C@@H](CC(C)C)CN2CCCC2CN2C(=S)NC[C@@H]2Cc2ccc(O)cc2)C(=S)N1CC1CCCCC1 (stereo partly specified)	-2	21µM*	?	?	4%
COc1ccc(CN2CC[C@H]3C=CC[C@@H](C(=O)Nc4nccs4)[C@H]3C2=O)cc1OC	.	i	i	.	.
COc1cc(NC(=O)c2cc(Br)cc(C)c2OC)ccc1NC(=O)C(C)C	-18	i	i	4%	4%
Cc1ccc(C)c(N2CCN(c3nc4ccccc4c4nc(CCn5nc(C)cc5C)nn34)CC2)c1	.	i	i	.	.
O=[N+]([O-])c1ccc2c(c1)C=CC2	.	i	i	.	.
CCCCC(C(=O)NCCC(C)C)N(CCCN1CCOCC1)C(=O)c1snc(C(N)=O)c1N (stereo unspecified)	11	9.2µM*	i	18%	-3%
CC1=CC(=O)C=CC1=Nc1ccc(N(C)C)cc1	-121*	?	?	.	.
Cc1cccc(C(C)C)c1NC(=O)C1CCCN1S(=O)(=O)c1cccc2nsnc12 (stereo unspecified)	.	?	i	.	.
COc1ccc(CNCc2cccc(C)c2)cc1	-11	?	i	?	-1%
Cc1cccc(/C=N/n2c(C)nc3ccccc3c2=O)c1	-7	i	i	1%	28%
CCCn1nc(NC(=O)c2ccccn2)c2cc3cc(C)ccc3nc21	-63*	i	?	?	7.3µM*
Cc1ccc(NC(=S)N/N=C/c2ccc(OCCC(C)C)cc2)c(C)c1	14	16µM*	i	?	-2%
c1ccc(N/N=C(\Cc2nc3ccccc3[nH]2)c2ccccc2)cc1	-68*	i	i	?	15%
COc1ccc(-c2noc(CC(=O)Nc3ccc(Br)cc3C)n2)cc1	.	i	i	.	.
O=C(COc1ccccc1Cl)Nc1ccc2[nH]c(=O)[nH]c2c1	-4	0.52µM*	1.5µM*	0%	-7%

Bioassay records as filed in PubChem.
